# PubChem BioAssay AID720553 (National Center for Advancing Translational Sciences (NCATS), 2013)
# The whole screen tested about 340,000 compounds, of which about 3,300 (0.97%) were called active.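 The calls were made as follows: active = maximum activity change below -70%; inconclusive = maximum activity change from -70% to -50%; inactive = maximum activity change above -50%.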 What follows is part of a selection rich in actives, with near analogues and random picks from the rest.
# System: Potassium voltage-gated channel subfamily H member 2, brain isoform KCNH2 3.1 (human)
# Test: qHTS for Inhibitors of KCHN2 3.1: Mutant qHTS
# Conditions: U2OS KCNH2 3.1, thallium flux FluxOr; hits give low values
# Outline: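 Virally transduced U2OS (3.1 isoform, 4 h infection in dark at RT) → overnight 37 C → FluxOr + Red40 in HBSS/HEPES, 45 min → stimulation buffer, 2 min kinetic read → rate constant vs DMSO controls.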
# % is scaled to controls: 0 for no effect and ±100 for the full control effect.
row,SMILES,activity change
1,CC(C)N(Cc1ccccc1)C(=S)Nc1ccc(OC(F)F)cc1,-14.2% (inactive)
2,O=C(c1ccc(F)cc1)C1CCN(Cc2cn[nH]c2-c2ccccc2)CC1,-104% (active)
3,Cc1cccc(N2CCC(NCc3c(C(=O)N4CCCCC4)nc4c(C)cccn34)CC2)c1,-70.6% (active)
4,O=C1[C@H]2[C@@H](c3ccc(Cl)cc3)N3C(=O)N(c4cccc(F)c4)C(=O)[C@@]3(Cc3ccccc3)[C@H]2C(=O)N1C1CCCCC1,-11.3% (inactive)
5,O=C(Nc1ccc2c(c1)[C@@H]1C[C@@H](CC(=O)N3CCCCC3)O[C@@H](CO)[C@@H]1O2)NC1CCCCC1,7.85% (inactive)
6,CC(=O)c1ccccc1NC(=O)COC(=O)C1COc2ccccc2O1 (centres undefined),-5.39% (inactive)
7,O=C(NC1CCCC1)c1cc(-c2ccccc2)on1,4.52% (inactive)
8,Cc1cccc(-n2cc(CN3CCN(C(=O)c4ncn[nH]4)CC3)c(-c3cccc(F)c3)n2)c1,0.932% (inactive)
9,Cc1cc(N/N=C/c2ccccc2F)c2ccccc2n1,-142% (active)
10,COc1ccccc1-n1c(SCC(=O)Nc2ccc(Cl)cc2)nc(O)c(Cc2ccccc2)c1=O,4.83% (inactive)
11,CCCCN1C(=O)C(CC(=O)NC(c2ccccc2)c2ccccc2)CC(C(=O)N2CCOCC2)=C1C (centres undefined),-3.63% (inactive)
12,COc1ccc(S(=O)(=O)N2CCC(C(=O)NCCC(=O)NCCc3cccc(F)c3)CC2)cc1,-0.519% (inactive)
13,CCCCCCNC(=O)O[C@H]1CN(C(=O)OC(C)C)N(C(=O)OC(C)C)[C@@H]2CN(S(=O)(=O)c3ccc(C)cc3)C[C@]12O,0.662% (inactive)
14,O=C1CC[C@@H](C(=O)N2CSC[C@@H]2C(=O)Nc2ccc(C(F)(F)F)cc2)N1,0.48% (inactive)
15,CCOC(=O)c1cc(-c2sc(NC(=O)c3ccccc3)nc2C)n(Cc2ccccc2)n1,-4.02% (inactive)
16,COc1ccc(Cl)cc1NC(=O)CN(C)C(=O)c1cn(-c2ccccc2)nc1-c1cccs1,-9.77% (inactive)
17,CCN(CC)C(=O)C1=C(C)N(Cc2ccc(OC)cc2)C(=O)C(CC(=O)NCCCCc2ccccc2)C1 (centres undefined),-3.76% (inactive)
18,CCN=C1S/C(=C\c2cc(Br)ccc2OCC(=O)OCC)C(=O)N1CC,-71.6% (active)
19,O=C1c2ccccc2-c2ccccc2NC1O (centres undefined),2.59% (inactive)
20,Cc1ccc(NC(=O)Cn2sc3ccccc3c2=O)cc1,8.97% (inactive)
21,Cc1ccc(NC(=O)c2ccc(Oc3ncccn3)cc2)cc1,10.8% (inactive)
22,O=C(COC(=O)c1ccc(F)cc1)Nc1ccc2c(c1)OCO2,-1.18% (inactive)
23,COc1cccc(OC)c1C(=O)N1CCN(Cc2ccccc2F)CC1,-6.56% (inactive)
24,O=C(CCCN1C(=O)C2C3C=CC(C3)C2C1=O)N1CCN(c2ccccc2)CC1 (centres undefined),7.28% (inactive)
